Screening results as filed in PubChem.
In the library only some 0.37% were active in any assay of this set; here they are far more common.
Vif-A3F inh = qHTS for Inhibitors of Vif-A3F Interactions: qHTS; HeLa A3F-eYFP + Vif (tagged APOBEC3F with the HIV-1 protein that degrades it), YFP fluorescence increase; 390,000 tested, 0.2% active; Potency, µM (highest dose often 46.1 µM), without a hit: at the highest dose activity, negative = active; further: potency means the concentration at half of the fitted maximal effect; % of control where 0% means no effect; nearly all actives have a fitted effect of over 65% in size
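HeLa cells stably expressing A3F-eYFP plus Vif, plated and incubated overnight at 37 deg C, then exposed to compounds overnight at 37 deg C. Blocked degradation read as raised yellow fluorescence (Ex 488/Em 500-530).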
TSG101-PTAP inh = qHTS Assay for Iinhibitors of HIV-1 Budding by Blocking the Interaction of PTAP/TSG101; AID 493005, 2010; Potency, µM (highest dose often 115 µM), for the others: at the highest dose activity change, negative = inhibition, usual class: inhibitors; 340,000 tested, under 10 active; Fluorescence polarization, FITC-PTAP peptide / Tsg101 binding; Tumor susceptibility gene 101 protein (Homo sapiens), Q99816; active means well fitted inhibition curve with a large enough effect in the main read-out, with a control signal flat, not every such curve was filed as active; inconclusive means small, poorly fitted or top-dose-only effect, or effect the other way, or a change in a side signal; inactive means no such curve, though single readings can be large or run the other way; further: potency means the concentration at half of the fitted maximal effect; % of control where 0% means no effect
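Steps: Tsg101 binding domain dispensed (10 uM final), compounds pinned in DMSO, FITC-labeled PTAP-motif peptide added (50 nM final); after 20 min binding at room temperature, polarization measured.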
Epigenetic derep = Quantitative High-Throughput Screen for Regulators of Epigenetic Control. murine LDR cells, GFP reporter derepression, 30 h. Potency, µM (titrated, usually from 53.9 µM), for inactives: top-dose GFP activation, most hits filed as activators. 280,000 tested, 0.2% active. AID 1865, 2009; further: potency means the concentration at half of the fitted maximal effect; % of control where 0% means no effect; nearly all actives have a fitted effect of over 60% in size
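Derepression of a silenced CMV-GFP reporter in murine LDR cells is scored by enumerating GFP-positive cells with a laser-scanning microplate cytometer after 30 hours of treatment at 37 C.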
CBFb RUNX1 block = qHTS Assay for Compounds Blocking the Interaction Between CBF-beta and RUNX1 for the Treatment of Acute Myeloid Leukemia | Runt-related transcription factor 1 (Homo sapiens) + Core-binding factor subunit beta … | AlphaScreen CBFb-His/RUNX1-biotin binding, biochemical | Potency, µM (doses to about 59.8 µM), for the others: top-dose activity, negative = inhibition, actives largely listed as inhibitors | AID 1477, 2009 | 230,000 tested, under 10 active; further: % of control where 0% means no effect
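AlphaScreen binding: CBFb-His and RUNX1-biotin (30 nM each) preincubated 20 min, compound added for 15 min, then nickel and streptavidin beads for 90 min, all at room temperature. Disruption of the interaction by any mechanism counts as activity.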
MBNL1-CUG inh = qHTS Assay for Inhibitors of MBNL1-poly(CUG) RNA binding | 280,000 tested, 0.036% active | TR-FRET MBNL1-His/biotin-(CUG)12 binding, 665/545 ratio | AID 2675, 2010 | Potency, µM (series often up to 57.5 µM), inactives show top-dose activity change, negative = inhibition, hits mostly inhibitors; active means well fitted inhibition curve with a large enough effect in the signal ratio, with a control signal flat, not every such curve was filed as active; inconclusive means small, poorly fitted or top-dose-only effect, or effect the other way, or a change in a side signal; inactive means no such curve, though single readings can be large or run the other way; the % refers to the signal ratio; further: potency means the concentration at half of the fitted maximal effect; on the % scale 0 is the no-effect control and ±100 the full control effect
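TR-FRET between His-tagged MBNL1 and biotin-(CUG)12 RNA, detected with Tb anti-His antibody (0.055 ng/ul) and streptavidin-XL665 (5 nM), 60 min at room temperature. Compounds titrated 92 nM to 58 uM; 665/545 nm ratio normalized to buffer and complex controls.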
Vif-APOBEC3G blk = qHTS for Inhibitors of Vif-A3G Interactions: qHTS. HeLa A3G-eYFP + Vif (tagged APOBEC3G with the HIV-1 protein that degrades it), YFP fluorescence, overnight. Potency, µM (highest dose often 46.1 µM), for inactives: at the highest dose activity, negative = active, hits mostly inhibitors. 410,000 tested, 0.076% active. AID 602310, 2012; further: potency means the concentration at half of the fitted maximal effect; on the % scale 0 is the no-effect control and ±100 the full control effect; nearly all actives have a fitted effect of over 60% in size
Target sequence (Q9HC16 whole entry, looked up): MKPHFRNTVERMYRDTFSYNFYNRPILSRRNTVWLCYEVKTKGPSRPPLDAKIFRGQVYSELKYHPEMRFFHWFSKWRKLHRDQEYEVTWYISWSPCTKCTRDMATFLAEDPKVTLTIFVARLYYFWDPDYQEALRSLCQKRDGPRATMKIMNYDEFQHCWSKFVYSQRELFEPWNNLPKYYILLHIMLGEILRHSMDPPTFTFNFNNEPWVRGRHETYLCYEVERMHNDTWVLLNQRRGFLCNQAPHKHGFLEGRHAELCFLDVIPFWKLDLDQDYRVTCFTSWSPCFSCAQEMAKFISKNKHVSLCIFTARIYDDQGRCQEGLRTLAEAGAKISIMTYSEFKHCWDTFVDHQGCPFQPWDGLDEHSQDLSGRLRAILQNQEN
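HeLa cells stably expressing Vif and C-terminally eYFP-tagged A3G, seeded overnight at 37 deg C, then exposed to compound by pintool overnight at 37 deg C. Rise in yellow fluorescence (Ex 488/Em 500-530, Acumen) marks blocked Vif-driven A3G degradation.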
* marks the source's active call; other numbers are inactive results; ? = inconclusive; nt = not tested or not shown; [ ] = another dose, or the depositor's remark. Unless noted, the call rests on the fitted dose curve; in most records, active means well fitted curve in the direction sought with a large enough effect; inconclusive means small, poorly fitted or top-dose-only effect, or another doubt; inactive means no such curve, though single readings can be large; an effect the other way counts as inactive or inconclusive.

SMILES	Vif-A3F inh	TSG101-PTAP inh	Epigenetic derep	CBFb RUNX1 block	MBNL1-CUG inh	Vif-APOBEC3G blk
COc1ccc(NC(=O)/C(C#N)=C/c2ccc(C)o2)cc1	?	nt	-0.8%	nt	nt	-24.6%
O=C(NC(=S)Nc1ccc(N2CCCCC2)c(Cl)c1)c1ccc2c(c1)OCCO2	10µM*	12.9%	0.0%	-3.3%	-10.8%	-25.9%
CCOc1ccc(/C=C(\C#N)C(=O)Nc2cccnc2)cc1	-0.5%	-1.3%	0.0%	-4.0%	nt	0.2%
CCC(=O)N/N=C(\C)CC(=O)Nc1ccc(F)cc1	-2.6%	0.3%	1.6%	2.0%	9.7%	4.2%
CCN1/C(=C/c2ccc3cc(C)ccc3[n+]2C)Sc2ccc3sccc3c21	?	-0.5%	10µM*	?	?	-9.5%
CCOc1ccc(/C=C2/SC(=O)NC2=S)cc1	1.1%	-1.2%	-1.5%	-19.0%	?	1.1%
COC(=O)CSc1nc2cc(C)ccc2cc1C#N	nt	-3.2%	15.8µM*	0.8%	28.1%	-14.4%
CCN1C(=NCc2cccc(C(F)(F)F)c2)N[C@@H](c2cccc(C(F)(F)F)c2)C(C(=O)OC)=C1C	nt	nt	nt	nt	nt	1.3%
Cc1cccn2c(=O)c3cc(C#N)c(=NC(=O)c4cccs4)n(CCCOC(C)C)c3nc12	25.1µM*	-4.4%	?	9.8%	?	-8.2%
CN1C(=O)N(C)c2ccc(C=O)c3cccc1c23	11.2µM*	-7.4%	-0.6%	5.9%	15.1%	-0.4%
CN(C)c1ccc(/C=C/c2cc3ccccc3cn2)cc1	nt	nt	nt	nt	nt	3.3%
CCOc1ccc(N=C2NC(=O)S/C2=C\c2ccc(N(C)C)cc2)cc1	?	?	7.94µM*	-0.8%	25.9%	?
O=[N+]([O-])c1ccc(N/N=C/c2c[nH]c3ccccc23)c(S(=O)(=O)Nc2ccc(Cl)cc2)c1	25.1µM*	9.2%	?	1.9%	-1.2%	?
CS(=O)(=O)Nc1cccc(C2=NN(S(=O)(=O)c3ccc(F)cc3)C(c3cccs3)C2)c1 (stereo not given)	?	9.1%	-0.5%	?	-2.1%	-9.1%
Cc1nnc(N2C(=O)c3cccc4c([N+](=O)[O-])ccc(c34)C2=O)s1	28.2µM*	-3.4%	nt	nt	?	?
COCCNC(=O)C(c1cccs1)N(C(=O)Cn1nnc2ccccc21)c1cccc(C)c1 (stereo not given)	-0.8%	-4.2%	0.7%	4.3%	0.7%	-0.8%
O=c1oc2cc(O)ccc2cc1-c1nc(-c2ccc(Cl)c(Cl)c2)cs1	?	nt	7.94µM*	nt	nt	?
CCN(CC)c1ccc2cc(/C(N)=N/NC(=O)c3cccs3)c(=O)oc2c1	nt	nt	6.31µM*	17.2%	16.1%	nt
Nc1cccc[n+]1C(c1ccnc2ccccc12)[n+]1ccccc1N	nt	nt	nt	nt	nt	-2.4%
Cc1ccc2nc(/C(C#N)=C/c3ccc(-c4ccc(F)cc4F)o3)[nH]c2c1	?	nt	?	nt	nt	11.2µM*
Cc1noc(C)c1COc1cccc(C(=O)OCC(=O)N2CC(=O)Nc3ccccc32)c1	-1.8%	-8.5%	3.2%	-6.5%	1.7%	2.82µM*
CCN(CC)c1ccc2cc(C(N)=O)c(=N)oc2c1	11.2µM*	?	167.9%	-2.8%	?	?
Nc1c(C(=O)Nc2ccc(C(=O)O)cc2)sc2nc3c(cc12)CCCC3	-1.8%	nt	-0.7%	nt	nt	-1.3%
CC1NC(=O)NC1CCCCCC(=O)NCCc1ccccc1 (stereo not given)	2.2%	-4.9%	1.6%	?	0.447µM*	0.6%
COc1cc2nc(CCc3nc4cc(OC)c(OC)cc4[nH]3)[nH]c2cc1OC	nt	nt	nt	nt	nt	2.1%
CCOC(=O)NC1(C(F)(F)F)NC(=O)N(c2ccc(C)c(C)c2)C1=O (stereo not given)	3.8%	nt	0.0%	nt	nt	-3.1%
